The whole screen tested about 100,000 compounds, of which about 770 (0.77%) were called active. Rule as the data show it: active = inhibition above about 50%; inactive = the rest. Shown is part of a subset that was picked to be rich in actives.
These molecules were tested against Gag-Pol polyprotein (Human immunodeficiency virus type 1 group M subtype B (isolate HXB2)) (UniProt P04585) (assay: RNase H inhibition, HIV 1 Gag Pol polyprotein, FRET biochemical assay, screening (AID 372)). Details: HIV-1 RT RNase H, FRET RNA/DNA substrate fluorescence; at 10 µM; hits give high values.
For Cc1ccc(C)c(OCCOc2ccc(/C=C3\SC(=S)NC3=O)cc2)c1, the inhibition was 43% (inactive). For CCc1ccc(-c2nc3cc(NC(=O)Cc4ccc(Cl)cc4)ccc3o2)cc1, the inhibition was 25% (inactive). With Cc1oc2c(C)c(O)ccc2c(=O)c1-c1ccccc1Cl the inhibition was 12% (inactive). O=C(Nc1ccc2oc(-c3cccc(F)c3)nc2c1)c1cccc(F)c1 was tested, and the inhibition was 14% (inactive). In the case of COc1cccc(/C=C2\N=C(c3cccs3)OC2=O)c1OC, the inhibition is reported as 8% (inactive). In the case of CCn1c2ccccc2c2ccc(-c3nn(-c4ccccc4)cc3C=O)cc21, the inhibition is reported as 11% (inactive). C=CCN1C(=O)/C(=C\c2ccc(OCc3ccccc3C)c(OC)c2)SC1=S was tested, and the inhibition was 16% (inactive). In the case of Oc1ccc(/C=N/Nc2nncc(-c3ccccc3)n2)cc1, the inhibition is reported as 5% (inactive). In the case of COc1ccc(Cl)cc1C(=O)Nc1cccc(-c2nc3ncccc3o2)c1C, the inhibition is reported as 3% (inactive). O=C1NC(=S)NC(=O)C1=Cc1ccc(OCc2ccccc2Cl)cc1 was tested, and the inhibition was 35% (inactive). In the case of COc1ccc(-c2noc(-c3cccc(I)c3)n2)cc1, the inhibition is reported as 22% (inactive). In the case of CCOC(=O)c1c(NC(=O)c2cc(-c3ccc(C)c(C)c3)nc3ccccc23)sc(C(N)=O)c1C, the inhibition is reported as 5% (inactive). With COc1ccc(C(=O)NC(=S)Nc2cccc(-c3nc4cc(Cl)ccc4o3)c2)cc1[N+](=O)[O-] the inhibition was 23% (inactive). For CCOC(=O)C1CCN(C(=O)c2cc(C(=O)OC)cc([N+](=O)[O-])c2)CC1, the inhibition was 54% (active). In the case of Cc1ccccc1N1C(=O)C2C3c4ccccc4C(C)(c4ccccc43)C2C1=O (centres undefined), the inhibition is reported as 0% (inactive). In the case of CN(C)c1ccc(-c2c3cc(O)c(=O)cc-3oc3cc(O)c(O)cc23)cc1, the inhibition is reported as 63% (active). With Cc1ccc(-c2nc3cc(NC(=S)NC(=O)c4cccs4)ccc3o2)cc1 the inhibition was 7% (inactive). S=c1[nH]c2ccccc2n1CCOc1ccc(Cl)cc1 was tested, and the inhibition was 39% (inactive). In the case of O=C(CSc1nc2ccc(N3C(=O)c4ccccc4C3=O)cc2s1)c1ccc(Cl)cc1, the inhibition is reported as 56% (active). O=C(O)C1CCC(c2ccccc2)CC1 (centres undefined) was tested, and the inhibition was 4% (inactive). With COc1ccc(OC)c(CN2CCN(Cc3cccc(Br)c3)CC2)c1 the inhibition was 5% (inactive). In the case of COc1ccc2ccccc2c1-c1cc(C(=O)N/N=C/c2ccc(C)cc2)[nH]n1, the inhibition is reported as 13% (inactive). In the case of COc1ccc(NC(=NCCc2ccccc2)SC2CC(=O)N(c3ccc(F)cc3)C2=O)cc1 (centres undefined), the inhibition is reported as 9% (inactive). For COC(=O)C1=C(C)N(Cc2ccccc2)C(=O)/C1=C\c1ccccc1Cl, the inhibition was 51% (active). With O=C1NC(=O)N(c2cccc(F)c2)C(=O)/C1=C/c1cccn1-c1ccc(Br)cc1 the inhibition was 54% (active). For CS(=O)(=O)N(CC(=O)Nc1cccc2ccccc12)c1cccc(Cl)c1, the inhibition was 10% (inactive). With CC(=O)C1(C)CC(C#N)(C#N)C(C#N)=C1N (centres undefined) the inhibition was 0% (inactive). For O=C1C=C/C(=N\S(=O)(=O)c2ccccc2)C=C1Cl, the inhibition was 19% (inactive). For Cc1ccc(OCCOc2ccc(Cl)cc2/C=C2\SC(=S)NC2=O)c(C)c1, the inhibition was 43% (inactive). With O=S(=O)(Nc1ccc(F)cc1F)c1ccc2ccccc2c1 the inhibition was 15% (inactive). With Cc1cc([N+](=O)[O-])ccc1NC(=O)c1ccccc1 the inhibition was 11% (inactive). For COc1ccc2oc(=O)c(-c3csc(Nc4ccc(Cl)cc4)n3)cc2c1, the inhibition was 57% (active). CCc1ccc(C2Nc3ccc4ccccc4c3C3=C2C(=O)CC(C)(C)C3)cc1 (centres undefined) was tested, and the inhibition was 19% (inactive). For CC/C(=C1\C(=O)N(c2nc3ccccc3s2)N=C1C(F)(F)F)N1CCCCC1, the inhibition was 5% (inactive). With O=C(Nc1c(C(=O)Nc2ccc(Br)cc2)cnn1-c1ccccc1)c1ccco1 the inhibition was 8% (inactive). In the case of Cc1nnc(N/N=C/c2cccc([N+](=O)[O-])c2)[nH]c1=O, the inhibition is reported as 8% (inactive). In the case of O=C1NC(=O)N(c2cccc(F)c2)C(=O)/C1=C/c1cccn1-c1ccccc1, the inhibition is reported as 24% (inactive). For CC(=O)Oc1ccc(-c2cccc(C(=O)Nc3ccccc3Cl)c2)cc1, the inhibition was 16% (inactive). With COc1ccc(OC)c(N(CC(=O)Nc2ccccc2F)S(C)(=O)=O)c1 the inhibition was 8% (inactive). For CCOC(=O)c1ccc(N=Cc2ccc3c(c2)OCO3)cc1, the inhibition was 4% (inactive). For Cc1cc(I)ccc1NC(=O)c1ccc(-c2ccccc2[N+](=O)[O-])o1, the inhibition was 49% (inactive). CCOc1ccc(NC(=S)NC(=O)/C=C/c2ccc(OC)cc2)c([N+](=O)[O-])c1 was tested, and the inhibition was 60% (active). Oc1ccccc1N=Cc1c(O)c(I)cc2oc3c(c12)CCCC3 was tested, and the inhibition was 14% (inactive). O=C(N/N=C/c1ccc2ccccc2c1)c1ccc(O)cc1 was tested, and the inhibition was 12% (inactive). For Cc1cc(OCC(=O)OC(C)C)c2c(-c3ccccc3)cc(=O)oc2c1, the inhibition was 20% (inactive). CC1=NN(c2ccc(S(N)(=O)=O)cc2)C(=O)/C1=C\c1ccc(-c2ccc(Br)cc2)o1 was tested, and the inhibition was 59% (active). In the case of Cc1cccc(N2CCN(C(=O)c3ccc(Br)cc3)CC2)c1C, the inhibition is reported as 18% (inactive). With O=C(Nc1ccccc1)Nc1nnc(Cc2ccc(Cl)c(Cl)c2)s1 the inhibition was 16% (inactive). In the case of O=C1c2ccccc2C(=O)N1CCc1nc2ccccc2c(=O)n1-c1ccccn1, the inhibition is reported as 61% (active). For CC1=NN(c2nc(-c3ccc(F)cc3)cs2)C(=O)/C1=C\c1ccc2c(c1)OCO2, the inhibition was 58% (active). With COc1ccc(/C(O)=C2/C(=O)C(=O)N(CCCCCC(=O)O)C2c2ccc([N+](=O)[O-])cc2)cc1 (centres undefined) the inhibition was 6% (inactive). For CC1(C)NC(=O)N(CC(O)COc2cccc(OCC(O)CN3C(=O)NC(C)(C)C3=O)c2)C1=O (centres undefined), the inhibition was 11% (inactive). With O=C1NC(=S)NC(=O)C1=Cc1cc(Br)ccc1OCc1cccc2ccccc12 the inhibition was 32% (inactive). FC(F)(F)Oc1ccc(N=Cc2ccc(Br)s2)cc1 was tested, and the inhibition was 8% (inactive). COc1ccccc1/C=C1/C(=O)N(c2ccc(Cl)c(Cl)c2)N=C1C was tested, and the inhibition was 3% (inactive). In the case of Cc1cccc(OCC(=O)Nc2cccc(-c3nc4ccccc4s3)c2)c1, the inhibition is reported as 9% (inactive). In the case of CCOc1ccc(C(=O)NC(=S)Nc2ccc3oc(-c4cccnc4)nc3c2)cc1[N+](=O)[O-], the inhibition is reported as 4% (inactive). O=C(Nc1ccc2oc(-c3cccc(Br)c3)nc2c1)c1ccc(Cl)c([N+](=O)[O-])c1 was tested, and the inhibition was 13% (inactive). CC(=O)Nc1ccc2oc(-c3ccc(Cl)cc3)nc2c1 was tested, and the inhibition was 9% (inactive).

Source: PubChem BioAssay AID372 (MTDP, 2006)
